The panel holds about 79,000 compounds, 15% with a hit somewhere; the sample as a whole holds those more often. Activity calls are given as the source filed them. Rule as the data show it: active = growth inhibition above about 70%; inactive = the rest.
Tests used:
[1] = NCI Yeast Anticancer Drug Screen. Data for the rad50 strain (AID 155);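 also: 0% = growth of vehicle-only cultures of the same strain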; settings: S. cerevisiae rad50 strain growth inhibition, hits give high values
In short: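 DNA repair mutant yeast, compound exposure, growth read-out; inhibition is taken relative to vehicle.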

[2] = NCI Yeast Anticancer Drug Screen. Data for the mec2-1 strain (AID 157); settings: S. cerevisiae mec2-1 strain, hits give high values
In short: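 Each compound was tested on mec2-1 yeast, a strain altered in DNA damage repair or cell cycle control. Growth inhibition is reported relative to vehicle.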

[3] = NCI Yeast Anticancer Drug Screen. Data for the sgs1 mgt1 strain (AID 161);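 also: 0% = growth of cultures given vehicle only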; settings: S. cerevisiae sgs1 mgt1 strain, hits give high values
In short: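 Genetically altered yeast, compound exposure, growth inhibition relative to vehicle.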

[4] = NCI Yeast Anticancer Drug Screen. Data for the cln2 rad14 strain (AID 165);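 also: 0% = growth equal to vehicle treated cultures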; settings: S. cerevisiae cln2 rad14 strain, hits give high values
In short: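 Test compounds were added to cln2 rad14 yeast cultures; inhibition of growth was then determined by comparison with vehicle treatment.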

[5] = NCI Yeast Anticancer Drug Screen. Data for the bub3 strain (AID 167); settings: S. cerevisiae bub3 mutant strain, hits give high values
In short: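 In this screen, a yeast mutant lacking normal mitotic checkpoint function is challenged with compound. Relative growth versus vehicle gives the inhibition value.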

[6] = NCI Yeast Anticancer Drug Screen. Data for the mlh1 rad18 strain (AID 175); settings: S. cerevisiae mlh1 rad18 strain growth inhibition, hits give high values
In short: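 Inhibition values reflect reduced growth of mutant yeast versus vehicle-treated controls following compound exposure; the mutations affect DNA damage repair.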

[7] = at 5.0 µM (retest, dose inferred, filed as 0.5)
[8] = at 50.0 µM (retest, dose inferred, filed as 5.0)

| SMILES | growth inhibition [1, 7] | growth inhibition [1, 8] | growth inhibition ([1]; at 50.0 µM) | growth inhibition [2, 7] | growth inhibition [2, 8] | growth inhibition ([2]; at 50.0 µM) | growth inhibition [3, 7] | growth inhibition [3, 8] | growth inhibition ([3]; at 50.0 µM) | growth inhibition [4, 7] | growth inhibition [4, 8] | growth inhibition ([4]; at 50.0 µM) | growth inhibition [5, 7] | growth inhibition [5, 8] | growth inhibition ([5]; at 50.0 µM) | growth inhibition [6, 7] | growth inhibition [6, 8] | growth inhibition ([6]; at 50.0 µM) |
| --- | --- | --- | --- | --- | --- | --- | --- | --- | --- | --- | --- | --- | --- | --- | --- | --- | --- | --- |
| N#C[S-].[Nd+3].c1ccc(-c2ccccn2)nc1.c1ccc(-c2ccccn2)nc1.c1ccc(-c2ccccn2)nc1 | 62% (inactive) | 99% (active) | 91.2% (active) | 40% (inactive) | 99% (active) | 94.1% (active) | 44% (inactive) | 99% (active) | 93.5% (active) | 33% (inactive) | 96% (active) | 92.5% (active) | 62% (inactive) | 100% (active) | 93% (active) | 51% (inactive) | 99% (active) | 92% (active) |
| CCOc1c(Br)cc(/C=C/[N+](=O)[O-])cc1OC | 44% (inactive) | 98% (active) | 69.8% (inactive) | 61% (inactive) | 98% (active) | 75.5% (active) | 32% (inactive) | 98% (active) | 84% (active) | 45% (inactive) | 92% (active) | 77% (active) | 61% (inactive) | 99% (active) | 79% (active) | 58% (inactive) | 98% (active) | 90.5% (active) |
| N=P(c1ccccc1)(c1ccccc1)c1ccccc1.[O]=[Cr](=[O])([OH])[O][Cr](=[O])(=[O])[OH] | 9% (inactive) | 80% (active) | 71.3% (active) | 5% (inactive) | 76% (active) | 26.4% (inactive) | 16% (inactive) | 91% (active) | 37.3% (inactive) | -4% (inactive) | 50% (inactive) | 8.95% (inactive) | -4% (inactive) | 81% (active) | 11.2% (inactive) | 4% (inactive) | 57% (inactive) | 53.2% (inactive) |
| CC#N.FC(F)(F)C#CC(F)(F)F.FC(F)(F)C#CC(F)(F)F.FC(F)(F)C#CC(F)(F)F.[W] | 90% (active) | 99% (active) | 99.4% (active) | 83% (active) | 99% (active) | 99.5% (active) | 90% (active) | 99% (active) | 99.7% (active) | 85% (active) | 99% (active) | 99.2% (active) | 94% (active) | 99% (active) | 99.6% (active) | 95% (active) | 99% (active) | 99.3% (active) |
| C=CCN1C(=O)NC(=O)/C(=C/c2c3ccccc3cc3ccccc23)C1=O | 58% (inactive) | 98% (active) | 69.2% (inactive) | 85% (active) | 98% (active) | 47.7% (inactive) | 66% (inactive) | 99% (active) | 82.2% (active) | 48% (inactive) | 98% (active) | -22.6% (inactive) | 83% (active) | 96% (active) | 88% (active) | 79% (active) | 99% (active) | 85% (active) |
| C[C@]12CC/C(=N\OC(=O)Nc3ccccc3)C=C1CC[C@@H]1C2CC[C@@]2(C)C1CC[C@@H]2OC(=O)Nc1ccccc1 (stereo not given in full) | -7% (inactive) | 71% (active) | 47.2% (inactive) | -2% (inactive) | 71% (active) | 95% (active) | 1% (inactive) | 86% (active) | 4% (inactive) | -5% (inactive) | 47% (inactive) | 31.9% (inactive) | -8% (inactive) | 65% (inactive) | 93.1% (active) | -4% (inactive) | 87% (active) | 89% (active) |
| CC(=O)Oc1ccc(N=C2C=C(Cl)C(=O)C(Cl)=C2)cc1 | 5% (inactive) | 23% (inactive) | 34.5% (inactive) | 9% (inactive) | 26% (inactive) | -2.05% (inactive) | 2% (inactive) | 24% (inactive) | 33.4% (inactive) | 6% (inactive) | 14% (inactive) | -23.8% (inactive) | 9% (inactive) | 46% (inactive) | 22.7% (inactive) | 7% (inactive) | 54% (inactive) | 19.9% (inactive) |
| CCC(=O)O[C@H]1CC[C@H]2[C@@H]3CCC4=C/C(=N/OC(=O)c5cccc6c(=O)c7ccccc7[nH]c56)CC[C@]4(C)[C@H]3CC[C@]12C | 29% (inactive) | 83% (active) | 53.8% (inactive) | 26% (inactive) | 31% (inactive) | 77.4% (active) | -26% (inactive) | 52% (inactive) | 79.3% (active) | -14% (inactive) | 43% (inactive) | 47.1% (inactive) | 10% (inactive) | 66% (inactive) | 74.4% (active) | 29% (inactive) | 40% (inactive) | 17.6% (inactive) |
| CCCCCCC1CCC2CCCC(C)N12 (stereo not given) | -5% (inactive) | 67% (inactive) | 85.3% (active) | -4% (inactive) | 25% (inactive) | 70.8% (active) | 10% (inactive) | 68% (inactive) | 88.2% (active) | 14% (inactive) | 43% (inactive) | 71.1% (active) | -19% (inactive) | 74% (active) | 89% (active) | 2% (inactive) | 57% (inactive) | 74.9% (active) |
| CSc1nncc(=O)[nH]1.[Hg] | 99% (active) | 99% (active) | 99.2% (active) | 99% (active) | 99% (active) | 99.5% (active) | 100% (active) | 99% (active) | 99.5% (active) | 99% (active) | 99% (active) | 99.2% (active) | 99% (active) | 99% (active) | 99.2% (active) | 99% (active) | 99% (active) | 99.2% (active) |
| c1ccc(NC2=NCCN2)nc1 | -4% (inactive) | 82% (active) | 14.4% (inactive) | -26% (inactive) | 99% (active) | 34.2% (inactive) | 11% (inactive) | 70% (active) | 62.3% (inactive) | 24% (inactive) | 49% (inactive) | 0.35% (inactive) | -8% (inactive) | 84% (active) | 25.4% (inactive) | -13% (inactive) | 98% (active) | 15.2% (inactive) |
| CC(=O)C1CCC2C3CCC4=CC(=[N+]5CCCCC5)CCC4(C)C3CCC12C (stereo not given) | 98% (active) | 74% (active) | 95.4% (active) | 100% (active) | 95% (active) | 96.4% (active) | 97% (active) | 95% (active) | 97.5% (active) | 99% (active) | 87% (active) | 91.7% (active) | 99% (active) | 93% (active) | 93.5% (active) | 99% (active) | 92% (active) | 95.8% (active) |
| O=C(CBr)Nc1ccccc1Cl | 19% (inactive) | 99% (active) | 99.3% (active) | -3% (inactive) | 99% (active) | 99.5% (active) | 40% (inactive) | 98% (active) | 99.1% (active) | 20% (inactive) | 99% (active) | 98.5% (active) | 23% (inactive) | 99% (active) | 99.5% (active) | 18% (inactive) | 99% (active) | 99.2% (active) |
| Cc1cc([N+](=O)[O-])c(O)c([N+](=O)[O-])c1C | 2% (inactive) | 71% (active) | 67.5% (inactive) | 12% (inactive) | 47% (inactive) | 26.6% (inactive) | 3% (inactive) | 70% (active) | 62.5% (inactive) | -42% (inactive) | 34% (inactive) | 45.4% (inactive) | 11% (inactive) | 58% (inactive) | 63.2% (inactive) | -7% (inactive) | 90% (active) | 54.1% (inactive) |
| Cc1ccc(S)cc1.[Pb] | 0% (inactive) | 30% (inactive) | 20.1% (inactive) | 2% (inactive) | 6% (inactive) | 43.1% (inactive) | 3% (inactive) | 28% (inactive) | 44.5% (inactive) | 5% (inactive) | 2% (inactive) | -1.55% (inactive) | 3% (inactive) | 50% (inactive) | 95.9% (active) | 0% (inactive) | 13% (inactive) | 83.8% (active) |

From PubChem BioAssay (NCI)
